In the library only some 10% were active in any assay of this set; here they are far more common.
HP1b chromo inh = inhibitors of HP1-beta chromodomain binding to methylated histone tails; P83916; AlphaScreen HP1-beta / biotin-H3K9me3 peptide binding; Potency, µM (doses to about 114 µM), for the others: top-dose activity change, negative = inhibition, most hits filed as inhibitors; 390,000 tested, 0.56% active; AID 540317; further: nearly all actives have a fitted effect of over 70% in size
Target sequence (P83916 whole entry, looked up): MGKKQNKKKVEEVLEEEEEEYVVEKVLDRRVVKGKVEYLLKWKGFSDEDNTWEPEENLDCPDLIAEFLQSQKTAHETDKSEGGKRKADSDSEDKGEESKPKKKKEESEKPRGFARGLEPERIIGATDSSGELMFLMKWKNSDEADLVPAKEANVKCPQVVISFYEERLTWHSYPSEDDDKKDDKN
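AlphaScreen: HP1-beta (50 nM) preformed 30 min with biotin-H3(1-18)K9me3 peptide (50 nM) in PBS pH 7.4, 0.01% Tween-20. Compound added for 30 min at RT, then streptavidin donor/nickel chelate acceptor beads (10 ug/mL) for 30 min.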
G9a inh = blocks human histone lysine methyltransferase G9a. G9a H3K9 monomethylation, AlphaScreen, 2 h. Potency, µM (top dose mostly 102 µM), inactives show at the top dose activity, negative = inhibition, actives largely listed as inhibitors. 350,000 tested, 8.8% active. AID 504332; further: on the % scale 0 is the no-effect control and ±100 the full control effect; nearly all actives have a fitted effect of over 75% in size
Target sequence (Q96KQ7 913-1193 limits assumed): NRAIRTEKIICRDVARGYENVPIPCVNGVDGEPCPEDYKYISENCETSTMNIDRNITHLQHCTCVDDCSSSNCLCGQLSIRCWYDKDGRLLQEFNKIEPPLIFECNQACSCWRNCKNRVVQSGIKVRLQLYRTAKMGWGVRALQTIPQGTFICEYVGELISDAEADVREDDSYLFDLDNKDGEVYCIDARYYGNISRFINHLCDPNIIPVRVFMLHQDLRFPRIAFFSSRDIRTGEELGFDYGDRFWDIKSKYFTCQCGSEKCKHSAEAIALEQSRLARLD
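Signal arises when biotinylated H3K9 peptide, once monomethylated, bridges streptavidin donor and antibody-captured acceptor beads. Enzyme at 20 nM was preincubated 15 min with test compounds; peptide 500 nM and SAM 20 uM then reacted for 2 h.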
GLS inhibitor = blocks human kidney-isoform glutaminase activity; O94925; GLS enzymatic activity, qHTS titration; Potency, µM (series often up to 45.5 µM), for the others: at the highest dose activity change, negative = inhibition, usual class: inhibitors; 410,000 tested, 0.21% active; AID 624170; further: on the % scale 0 is the no-effect control and ±100 the full control effect
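Compounds were pin-transferred onto hKGA, after which L-glutamine (1 mM solution) and a detection mix of glutamate oxidase, HRP and Amplex Red were added. Initial and 30 min RT fluorescence reads were collected.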
BAZ2B block = blocks human BAZ2B. AlphaScreen BAZ2B-H3K14Ac peptide displacement. Potency, µM (doses to about 114 µM), without a hit: top-dose activity change, negative = inhibition, hits mostly inhibitors. 360,000 tested, 4.4% active. AID 504333; further: on the % scale 0 is the no-effect control and ±100 the full control effect; nearly all actives have a fitted effect of over 60% in size
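AlphaScreen displacement of biotin-H3(5-23)K14Ac peptide (50 nM final) from BAZ2B (50 nM final) in PBS pH 7.4, 0.01% Tween-20; complex preformed 30 min RT, then compounds (top 110 uM) 30 min RT, beads 20 min dark.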
JMJD2A Tudor = blocks the human JMJD2A Tudor domain | AID 504339 | AlphaScreen JMJD2A-Tudor / H3K4me3 peptide binding | 390,000 tested, 4.4% active | O75164 | Potency, µM (top dose mostly 114 µM), for the others: at the top dose activity change, negative = inhibition, hits mostly inhibitors; further: on the % scale 0 is the no-effect control and ±100 the full control effect; nearly all actives have a fitted effect of over 50% in size
L3MBTL1 block = blocks human L3MBTL1. Q9Y468. AlphaScreen L3MBTL1–H3K9me1 peptide binding. Potency, µM (top dose mostly 57.1 µM), for inactives: at the highest dose activity, negative = inhibition, most hits filed as inhibitors. 230,000 tested, 0.66% active; further: on the % scale 0 is the no-effect control and ±100 the full control effect; nearly all actives have a fitted effect of over 60% in size
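L3MBTL1 (50 nM) pre-complexed 30 min with biotinylated H3(1-15)K9me1 peptide (75 nM), then compounds added for 30 min at room temperature; AlphaScreen streptavidin donor/nickel chelate acceptor beads (10 ug/mL final) read after 30 min dark incubation.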
An asterisk follows results filed as active; ? = inconclusive; nt = no result given; [ ] = another dose, or the depositor's remark. The call rests on the fitted dose curve; in most records, active means well fitted curve in the direction sought with a large enough effect; inconclusive means small, poorly fitted or top-dose-only effect, or another doubt; inactive means no such curve, though single readings can be large; an effect the other way counts as inactive or inconclusive. Potency means the concentration at half of the fitted maximal effect.

SMILES | HP1b chromo inh | G9a inh | GLS inhibitor | BAZ2B block | JMJD2A Tudor | L3MBTL1 block
C/C(=C\C(=O)c1ccncc1)Nc1ccccc1O | 19.6% | 12.8% | 9.9% | -38.2% | -14.0% | 0.8%
Cc1cccc(C)c1NC(=O)CSc1ncc2c(n1)-c1ccc(Cl)cc1N(Cc1ccccc1)S2(=O)=O | 33.4% | -1.7%[59 µM] | 1.9% | -21.0% | -12.3% | nt
NN=C1c2cc(S(=O)(=O)NCCO)ccc2-c2ccc(S(=O)(=O)NCCO)cc21 | 36.3% | nt | nt | nt | -11.3% | nt
CCc1ccc(NC(=O)C(CC)n2nnc(C(=O)OC)c2C(=O)OC)cc1 (stereo not given) | 8.5% | -7.8%[59 µM] | -6.5% | 3.0% | -13.4% | nt
COc1ccc(C(=O)/C=C(\C)Nc2ccc3c(c2)OCO3)cc1 | ? | 70.8µM* | 18.8% | 50.1µM* | 28.2µM* | -6.6%
CCOc1ccc(NC(=O)CN(C)C(=O)c2cc(-c3ccc(OC)cc3)nc3ccccc23)cc1OCC | 19.2% | 50.1µM* | -1.3% | -33.3% | -32.4% | -5.0%
CC1CC=CC2C1C(=O)N(Cc1ccccc1)C2c1ccc(C(F)(F)F)cc1 (stereo not given) | 60.1% | nt | nt | nt | 6.2% | nt
CSc1ccc(CNC(=O)CCn2ccc3cc(S(=O)(=O)N4CCC(C)CC4)ccc32)cc1 | 24.4% | -8.2%[59 µM] | 1.5% | -23.4% | -4.8% | nt
Cc1ccc(C)c(OCCCCn2ccnc2)c1 | 9.3% | ? | 0.0% | ? | ? | nt
CCC(c1nnnn1Cc1ccco1)N1CCN(c2cc(Cl)ccc2C)CC1 (stereo not given) | ? | 9.7%[59 µM] | 18.1% | ? | 50.1µM* | -0.7%
Cc1cc(C)c(S(=O)(=O)NCC(c2ccc(N(C)C)cc2)N2CCOCC2)c(C)c1 (stereo not given) | ? | ? | 18.7% | 39.8µM* | 50.1µM* | nt
O=C(NCCCCCCCN1CCCCCCC1)C(C1CCCCC1)C1CCCCC1 | -4.0% | nt | 11.7% | nt | -17.4% | nt
Clc1cccc(-n2ncc3c(NCCCn4ccnc4)ncnc32)c1 | 27.3% | -11.0%[59 µM] | -3.5% | 28.2µM* | ? | nt
COc1ccccc1CNC(=O)C(=O)NCC(c1ccco1)S(=O)(=O)c1cccs1 (stereo not given) | 15.7% | 0.3%[59 µM] | -2.3% | -17.2% | -17.9% | nt
CC(=O)Nc1ccc(S(=O)(=O)NCc2ccncc2)cc1 | 29.6% | 5.9%[12.7 µM] | 12.6% | ? | -3.5% | -2.4%
COC(=O)c1ccc(NC(=O)C(=O)NCCc2sc(-c3cccc(F)c3)nc2C)cc1 | 17.2%[57 µM] | 1.8%[59 µM] | 3.0% | -2.4% | -22.4% | nt
CN(Cc1cccc(F)c1)C(=O)CN1CCN(S(=O)(=O)c2ccc3c(c2)OCCCO3)CC1 | 30.4% | -9.2%[59 µM] | -7.1% | 4.1% | -17.0% | -2.3%
Cc1cccc(Cn2cc(C(=O)Nc3ccc(S(N)(=O)=O)cc3)ccc2=O)c1 | 36.0%[57 µM] | 3.8%[59 µM] | -7.6% | 1.2% | 1.3% | nt
COc1ccccc1OCCNC(=O)CC(NC(C)=O)c1ccccc1 (stereo not given) | 32.9% | 79.4µM* | -2.7% | -24.7% | 2.8% | nt
Cc1ccc(Cl)cc1N1CCN(C(=O)c2cc(S(=O)(=O)N3CCCC3)cn2C)CC1 | 29.1% | -2.8%[59 µM] | 5.1% | -15.4% | -16.8% | nt
N#Cc1c(NC(=O)CCC(=O)O)sc2c1CCCCC2 | ? | 44.7µM* | -1.2% | ? | 44.7µM* | -9.6%
Cc1ccc(NS(=O)(=O)c2cc3c(cc2-c2cn[nH]c2)NC(=O)CO3)cc1C | nt | nt | nt | nt | -25.9% | nt
COc1ccc(NC(=O)Cn2c(=O)n(-c3ccc(CC(=O)NCC4CCCO4)cc3)c(=O)c3ccccc32)c(OC)c1 (stereo not given) | 24.4% | -2.6%[59 µM] | 5.1% | 1.1% | -5.1% | nt
Cc1ccc2nc(CSc3nnc(-c4ccco4)n3-c3ccccc3)cc(=O)n2c1 | 11.5% | nt | 9.7% | nt | ? | nt
CC(=O)C1=C(O)C(=O)N(c2ccc(O)cc2)C1c1ccccc1F (stereo not given) | 8.3% | 79.4µM* | 27.3% | 1.7% | -19.6% | nt
SMILES | HP1b chromo inh | G9a inh | GLS inhibitor | BAZ2B block | JMJD2A Tudor | L3MBTL1 block
CC(C)c1ccc(O)c(N)c1 | 24.6% | 1.41µM* | 4.0% | ? | -21.6% | 1.6%[11.4 µM]
COC(=O)N1C(=O)[C@](Cc2ccccc2)(c2ccccc2)N1C(=O)OC | 43.2% | 39.8µM* | 12.1% | -30.9% | -17.3% | -1.1%
C=CCNc1nc(-c2ccc(OC)cc2OC)cs1 | -14.6% | ? | 11.6% | 56.2µM* | ? | -9.6%
O=[N+]([O-])c1cccc(C=NNc2ccccc2)c1 | ? | nt | ? | nt | 39.8µM* | nt
Cc1cc(C)c(S(=O)(=O)N(CC(=O)O)CC(=O)O)c(C)c1 | 13.2% | 22.4µM* | nt | 13.9% | ? | nt
Cc1cc(Br)ccc1NCc1ccccn1 | 15.8µM* | ? | 16.5% | 15.8µM* | 3.16µM* | 4.9%
O=[N+]([O-])c1cccc(N/N=C/c2ccc(N3CCOCC3)cc2)c1 | 39.8µM* | 39.8µM* | 13.3% | 17.8µM* | 35.5µM* | nt
COc1ccc(NS(=O)(=O)c2cc3c(cc2C)N(C)CCO3)cc1 | -12.5% | 11.1% | 25.0% | 50.1µM* | ? | -6.1%
CCOc1cc(C(=O)Nc2ccc3oc(-c4ccc(F)cc4Cl)nc3c2)cc(OCC)c1OCC | 23.7% | 1.8%[59 µM] | 8.1% | -3.1% | -8.5% | nt
COc1cc(NC(=S)N2CCC(C(N)=O)CC2)c(OC)cc1Cl | 16.9% | 44.7µM* | 3.9% | -18.6% | -18.7% | 0.0%
Cc1ccc(C)n1-c1cccc(C(=O)Nc2ccccc2)c1 | 20.3% | nt | -6.2% | -37.8% | -21.1% | nt
C=C1c2cccc(O)c2C(=O)C2C(=O)[C@]3(O)C(=O)C(C(N)=O)C(=O)[C@@H](N(C)C)[C@@H]3[C@@H](O)[C@H]12 (stereo not given in full) | ? | nt | 8.91µM* | nt | 3.16µM* | 0.891µM*
COc1ccc(Cc2nc(-c3ccc(Br)o3)no2)cc1OC | 41.0% | 50.1µM* | 0.9% | 1.8% | -6.3% | 6.4%
CCOC(=O)c1c(C)[nH]c(C)c1S(=O)(=O)N(C)CC(=O)N1CCN(c2cccc(Cl)c2)CC1 | -18.3% | -37.0%[59 µM] | 5.7% | -23.9% | ? | nt
O=C(CSc1nnc(Cc2cc(=O)[nH]c(=O)[nH]2)n1-c1ccc(F)cc1)NC1CCCC1 | 54.0% | 79.4µM* | -8.5% | -1.3% | -0.7% | 4.0%
COc1cccc(NC(=S)N2CCN(c3ccccn3)CC2)c1 | 8.0% | -1.0% | ? | -9.8% | 89.1µM* | 1.7%

Screens: PubChem BioAssay, National Center for Advancing Translational Sciences (NCATS)
